The values below come from PubChem BioAssay (NCATS).

Values joined by “and” are separate entries in the source; they are usually repeats but may differ in a detail not shown here. Equal entries are not always repeated. Inconclusive results are not listed. Some compounds were tested as several samples or in several runs, with calls that do not always agree. Active and inactive are the calls of the source. Unless noted, the call rests on the fitted dose curve; in most records, active means well fitted curve in the direction sought with a large enough effect; inconclusive means small, poorly fitted or top-dose-only effect, or another doubt; inactive means no such curve, though single readings can be large; an effect the other way counts as inactive or inconclusive.

Assay [1] concerns the target Guanine nucleotide-binding protein G(i) subunit alpha-1 (Homo sapiens) (UniProt P63096). Description: qHTS Assay for Inhibitors of RGS12 GoLoco Motif Activity (Green Fluorophore) (AID 879).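 Further: negative values mean loss of peptide binding seen as reduced polarization.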 In outline:
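Fluorescence polarization assay: 50 nM Gαi1 with 10 nM FITC-labeled RGS12 GoLoco peptide in 10 mM Tris pH 7.5, 150 mM NaCl, 0.1 mM GDP, 0.05% NP40, 10 min at room temperature with compound.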
Background: In qHTS, concentration-response curves come from the screen itself.

In assay [2] the target is Pyruvate kinase (Leishmania mexicana) (UniProt Q27686). The assay can be described thus: qHTS Validation Assay for Inhibitors of Leishmania Mexicana Pyruvate Kinase (AID 945). In outline: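 qHTS eight-point titrations against 0.2 nM LmPYK (E451W) in imidazole buffer pH 7.2 with 0.5 mM PEP, 0.1 mM ADP; 1 h, room temperature. Readout: PKLight luminescence, normalized to neutral DMSO wells.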

For assay [3], the target named is Alpha-galactosidase (Coffea arabica) (UniProt Q42656). The assay can be described thus: Counterscreen for Glucocerebrosidase Inhibitors: qHTS Assay for Coffee Bean alpha-Galactosidase at pH 4.5 (AID 957). Further: series mostly up to about 77 µM. The gist of the method:
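AC50 values derive from Hill-equation modeling of concentration-response data, normalized to no-enzyme and full-activity controls. The pH 4.5 citrate assay used 2 nM coffee bean enzyme and 80 uM fluorogenic substrate for 20 min.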
(In general: The purpose of a counterscreen is to sort out artefacts and off-target activity.)

For assay [4], the target named is Alpha-galactosidase A (Homo sapiens) (UniProt P06280). The assay can be described thus: Counterscreen for Glucocerebrosidase Inhibitors: qHTS Assay for Human alpha-Galactosidase at pH 4.5 (AID 992). In outline:
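Enzyme at 2 nM final was combined with compound (0.7 nM to 77 uM) and 80 uM 4-methylumbelliferyl alpha-D-galactopyranoside in 50 mM citric acid, 0.005% Tween-20, pH 4.5. After 20 min at room temperature, fluorescence was read (Ex 365/Em 440 nm); AC50 came from Hill fits.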

The target in assay [5] is alpha-glucosidase (Oryza sativa, rice) (UniProt Q653V4). The assay can be described thus: Counterscreen for Glucocerebrosidase Inhibitors: qHTS Assay for Rice alpha-Glucosidase at pH 5.0 (AID 997). In outline:
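Rice alpha-glucosidase (4 nM final) with 400 uM 4-methylumbelliferyl-alpha-D-glucopyranoside in citrate buffer pH 5.0, 20 min at room temperature, stopped at pH 10; fluorescence 365/440 nm, compounds 0.7 nM–77 uM, AC50 from Hill fits.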

The target of assay [6] is Alpha-galactosidase (Coffea arabica) (UniProt Q42656). The assay can be described thus: Counterscreen for Glucocerebrosidase Inhibitors: qHTS Assay for Coffee Bean alpha-Galactosidase at pH 5.9 (AID 998). The gist of the method: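 Green coffee bean enzyme (2 nM final) was incubated with compounds (0.7 nM–77 uM) and 4-methylumbelliferyl alpha-D-galactopyranoside (80 uM) in citrate buffer pH 5.9, 20 min at room temperature. High-pH stop; fluorescence 365/440 nm; AC50 from Hill fits.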

The nature of assay [7]: Cell Viability - Hek293 (AID 427;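 active means compounds whose dose-response curve shows a full or clear partial loss of cell viability, called from curve shape rather than a numeric limit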;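 further: potency means the concentration at half of the fitted maximal effect; cells exposed to compound for 40 hours at 37 °C before reading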). The following applies: qHTS. The gist of the method:
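Luminescent ATP read-out (CellTiter-Glo, 20 min RT) after 40 hr compound exposure at 37 °C in complete medium. Signal normalized to DMSO (basal) and 100 uM tamoxifen (100% inhibition); concentration-response fitted with the standard Hill equation to give AC50.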

Assay [8] is described as follows: Cellular Toxicity (caspase-3) Mesangial (AID 660).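 Further: combined caspase 3 and 7 activity read by Caspase-Glo luminescence; cells exposed to compound for 16 h before the caspase read.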 The gist of the method: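 Concentration-response qHTS: compound-induced rise in caspase 3/7 luminescence in human mesangial cells after 16 h, normalized to DMSO and 100 uM tamoxifen controls.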
A short description of assay [9]: Cell Viability - LYMP2-005 (AID 967). Further: potency means the concentration at half of the fitted maximal effect. In outline:
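qHTS viability screen in LYMP2-005 cells: 24 h at 37 C with compound, ATP luminescence via CellTiter-Glo, AC50 from Hill curves.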

A short description of assay [10]: Cell Viability - LYMP2-002 (AID 977). Further: potency means the concentration at half of the fitted maximal effect. The gist of the method:
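Luminescent ATP readout (CellTiter-Glo, 30 min room temperature) after 24 h compound exposure at 37 C of a human lymphoblastoid line, 2500 cells/well. AC50 values derived by standard Hill fitting of qHTS concentration-response data.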

The nature of assay [11]: Cell Viability - LYMP2-008 (AID 980). Further: nearly all actives have a fitted effect of over 60% in size. The gist of the method: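 Acute cytotoxicity is scored as concentration-dependent loss of cellular ATP in a human lymphoblastoid line after 24 hr treatment at 37 C. ATP is quantified by luciferase luminescence.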
Assay [12] is described as follows: Cell Viability - LYMP2-014 (AID 983). Further: series mostly up to about 92 µM; nearly all actives have a fitted effect of over 50% in size. In outline: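 Decrease in intracellular ATP after 24 hr treatment at 37 C, measured by luciferase luminescence, indicated cytotoxicity. Concentration-response data were fitted with the standard Hill equation to give AC50.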
Assay [13] in a line: Cell Viability - LYMP2-016 (AID 984).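 Further: cells exposed to compound for 24 hours at 37 °C; nearly all actives have a fitted effect of over 55% in size.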 Further: potency means the concentration at half of the fitted maximal effect. The gist of the method:
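Acute toxicity in a Coriell human lymphoblastoid line is scored as loss of intracellular ATP over 24 h of treatment in complete medium. CellTiter-Glo signal is fitted across concentrations with the Hill equation to give AC50.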

The target of assay [14] is Glucocorticoid receptor (Homo sapiens) (UniProt P04150). Description: qHTS assay for small molecule antagonists of glucocorticoid receptor signaling (AID 588533; active means well fitted inhibition curve with a large enough effect in the signal ratio, with a control signal flat, not every such curve was filed as active; the % refers to the signal ratio;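 further: cells stimulated with 2 nM dexamethasone as agonist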). In outline: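 Antagonist-mode qHTS: compound titrations added to GRE-bla HeLa cells, then dexamethasone 2 nM final; 18 h, 37 C. CCF4 FRET fluorescence normalized to dexamethasone and DMSO; IC50 from Hill fit.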

Assay [15] has as its target Peroxisome proliferator-activated receptor gamma (Homo sapiens) (UniProt P37231). The assay can be described thus: qHTS assay for small molecule antagonists of peroxisome proliferator-activated receptor gamma signaling (AID 588537; active means well fitted inhibition curve with a large enough effect in the signal ratio, with a control signal flat, not every such curve was filed as active; the % refers to the signal ratio; further: potency means the concentration at half of the fitted maximal effect). The gist of the method: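 PPAR-gamma-UAS-bla HEK293 cells (3000/well, 1% charcoal/dextran-stripped FBS) were preincubated 6-6.5 h at 37 C, given titrated compounds, then stimulated with 50 nM rosiglitazone for 16 h. Beta-lactamase activity was read with CCF4 dye; IC50 came from Hill fits.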

Assay [16] in a line: qHTS assay for small molecule antagonists of the retinoid-related orphan receptor gamma (ROR-gamma) signaling pathway - cell viability counter screen (AID 720652; active means well fitted curve in the direction sought with a large enough effect in the repeat runs; an effect the other way counts as inactive or inconclusive;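 further: series mostly up to about 92 µM; compound exposure lasted 16 hr before ATP read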). The gist of the method: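 Cytotoxicity is quantified via intracellular ATP (CellTiter-Glo luminescence) in doxycycline-induced CHO ROR response element-luciferase reporter cells treated with compound for 16 hr at 37 C, 5% CO2.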

The nature of assay [17]: Cell Viability - LYMP2-021 (AID 974).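 Further: compound exposure lasts 24 hours at 37 °C; nearly all actives have a fitted effect of over 55% in size.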 Further: potency means the concentration at half of the fitted maximal effect. In outline:
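Concentration-response cytotoxicity in a human lymphoblastoid line: 24 hr treatment at 37 C in complete culture medium, tetraoctylammonium bromide as positive control, luminescent ATP quantitation as viability measure.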

Assay [18] in a line: Primary qHTS for small molecule stabilizers of the endoplasmic reticulum resident proteome: Secreted ER Calcium Modulated Protein (SERCaMP) assay (AID 1508630). In outline:
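GLuc-SERCaMP-expressing SH-SY5Y cells, pretreated 16 h with compound, are challenged with thapsigargin to empty ER calcium stores; after 4 h, coelenterazine is added directly to the medium and luminescence is imaged.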

The nature of assay [19]: Cell Viability - LYMP2-024 (AID 988).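 Further: cells exposed to compound for 24 hr at 37 °C; nearly all actives have a fitted effect of over 60% in size.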 Further: potency means the concentration at half of the fitted maximal effect. In outline: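 Acute toxicity is measured as concentration-dependent loss of intracellular ATP in a human lymphoblastoid line treated 24 hours at 37 C. Luciferase luminescence quantifies ATP; AC50 values come from standard Hill-equation modelling.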
For assay [20], the target named is Vitamin D3 receptor (Homo sapiens) (UniProt P11473). The assay can be described thus: qHTS assay for small molecule antagonists of vitamin D receptor signaling (AID 588541; calls by dose curve;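 further: receptor activated by calcitriol during compound treatment; series mostly up to about 77 µM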). In outline:
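VDR-UAS-bla HEK293T cells (2000/well, 2% charcoal-stripped FBS) were treated with titrated compounds plus 1-alpha,25-dihydroxyvitamin D3 (50 nM or 3 nM final) for 16 h at 37 C. CCF4 beta-lactamase fluorescence was read; Hill fits gave IC50.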

Glucocorticoid receptor (Homo sapiens), sequence (P04150 whole entry, looked up): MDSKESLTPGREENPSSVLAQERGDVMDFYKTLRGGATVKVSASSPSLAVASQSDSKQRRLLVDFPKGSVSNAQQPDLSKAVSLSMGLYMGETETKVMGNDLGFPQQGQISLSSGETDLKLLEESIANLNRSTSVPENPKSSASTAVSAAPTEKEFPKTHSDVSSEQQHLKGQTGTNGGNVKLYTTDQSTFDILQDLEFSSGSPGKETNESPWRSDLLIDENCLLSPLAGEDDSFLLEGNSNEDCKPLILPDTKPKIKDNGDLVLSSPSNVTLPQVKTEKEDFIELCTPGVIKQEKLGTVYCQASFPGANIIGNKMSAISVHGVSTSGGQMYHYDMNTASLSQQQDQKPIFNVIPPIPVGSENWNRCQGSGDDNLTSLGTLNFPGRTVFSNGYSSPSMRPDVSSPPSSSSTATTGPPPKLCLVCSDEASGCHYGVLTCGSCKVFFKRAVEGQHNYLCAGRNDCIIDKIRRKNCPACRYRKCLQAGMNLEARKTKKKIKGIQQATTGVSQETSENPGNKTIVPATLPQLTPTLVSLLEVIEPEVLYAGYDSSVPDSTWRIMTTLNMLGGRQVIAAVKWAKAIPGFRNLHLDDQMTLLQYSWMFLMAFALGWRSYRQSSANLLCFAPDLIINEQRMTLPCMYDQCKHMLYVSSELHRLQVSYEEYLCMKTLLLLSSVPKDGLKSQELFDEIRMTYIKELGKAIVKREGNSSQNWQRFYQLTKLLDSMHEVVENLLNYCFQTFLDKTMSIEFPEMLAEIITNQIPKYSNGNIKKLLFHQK
Vitamin D3 receptor (Homo sapiens), sequence (P11473 whole entry, looked up): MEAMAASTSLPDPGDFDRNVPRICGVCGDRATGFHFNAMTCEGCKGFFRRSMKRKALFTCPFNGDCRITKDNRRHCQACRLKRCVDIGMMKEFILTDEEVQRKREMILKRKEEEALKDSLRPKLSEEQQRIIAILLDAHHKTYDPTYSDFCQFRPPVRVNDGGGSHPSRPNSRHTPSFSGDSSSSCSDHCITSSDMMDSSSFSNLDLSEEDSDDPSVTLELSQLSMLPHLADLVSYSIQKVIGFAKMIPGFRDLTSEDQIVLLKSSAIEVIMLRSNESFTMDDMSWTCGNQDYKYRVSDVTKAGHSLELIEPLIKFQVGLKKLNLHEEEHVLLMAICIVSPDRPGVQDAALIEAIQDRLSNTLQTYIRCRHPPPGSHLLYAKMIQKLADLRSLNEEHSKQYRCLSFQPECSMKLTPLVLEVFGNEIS
Alpha-galactosidase (Coffea arabica), sequence (Q42656 whole entry, looked up): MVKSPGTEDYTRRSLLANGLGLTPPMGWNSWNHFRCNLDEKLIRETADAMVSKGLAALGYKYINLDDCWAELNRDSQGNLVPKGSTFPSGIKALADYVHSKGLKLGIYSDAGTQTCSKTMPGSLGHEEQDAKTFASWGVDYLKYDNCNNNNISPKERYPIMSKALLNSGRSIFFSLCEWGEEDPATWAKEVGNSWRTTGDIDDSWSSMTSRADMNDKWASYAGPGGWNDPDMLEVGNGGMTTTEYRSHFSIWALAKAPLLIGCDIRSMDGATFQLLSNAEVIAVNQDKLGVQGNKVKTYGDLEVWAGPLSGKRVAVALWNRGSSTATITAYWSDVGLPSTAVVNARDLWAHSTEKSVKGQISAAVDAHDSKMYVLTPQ
Alpha-galactosidase A (Homo sapiens), sequence (P06280 whole entry, looked up): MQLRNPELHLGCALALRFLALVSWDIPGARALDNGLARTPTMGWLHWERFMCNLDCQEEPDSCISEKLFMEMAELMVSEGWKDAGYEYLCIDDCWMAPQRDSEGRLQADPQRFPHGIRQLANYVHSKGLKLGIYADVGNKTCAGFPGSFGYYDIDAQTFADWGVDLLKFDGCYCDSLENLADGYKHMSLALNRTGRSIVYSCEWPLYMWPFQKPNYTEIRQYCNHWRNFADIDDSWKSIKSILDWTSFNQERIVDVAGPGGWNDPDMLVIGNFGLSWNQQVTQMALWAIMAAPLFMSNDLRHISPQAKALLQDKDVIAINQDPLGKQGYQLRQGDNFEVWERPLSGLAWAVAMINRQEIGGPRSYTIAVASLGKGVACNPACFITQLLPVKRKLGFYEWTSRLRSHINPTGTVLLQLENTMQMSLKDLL
Pyruvate kinase (Leishmania mexicana), sequence (Q27686 2-499 E452W): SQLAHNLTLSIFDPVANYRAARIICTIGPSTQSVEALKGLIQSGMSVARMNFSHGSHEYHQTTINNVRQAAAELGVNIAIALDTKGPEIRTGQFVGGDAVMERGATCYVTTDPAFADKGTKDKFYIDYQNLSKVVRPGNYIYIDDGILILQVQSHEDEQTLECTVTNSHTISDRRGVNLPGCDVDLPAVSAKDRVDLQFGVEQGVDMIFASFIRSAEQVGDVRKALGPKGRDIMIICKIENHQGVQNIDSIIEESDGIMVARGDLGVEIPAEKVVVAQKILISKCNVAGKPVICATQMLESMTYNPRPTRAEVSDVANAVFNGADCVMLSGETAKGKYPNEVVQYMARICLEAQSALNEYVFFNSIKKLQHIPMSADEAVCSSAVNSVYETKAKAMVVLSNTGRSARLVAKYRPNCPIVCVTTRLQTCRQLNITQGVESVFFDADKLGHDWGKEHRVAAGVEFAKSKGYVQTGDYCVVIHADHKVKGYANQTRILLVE
Guanine nucleotide-binding protein G(i) subunit alpha-1 (Homo sapiens), sequence (P63096 whole entry, looked up): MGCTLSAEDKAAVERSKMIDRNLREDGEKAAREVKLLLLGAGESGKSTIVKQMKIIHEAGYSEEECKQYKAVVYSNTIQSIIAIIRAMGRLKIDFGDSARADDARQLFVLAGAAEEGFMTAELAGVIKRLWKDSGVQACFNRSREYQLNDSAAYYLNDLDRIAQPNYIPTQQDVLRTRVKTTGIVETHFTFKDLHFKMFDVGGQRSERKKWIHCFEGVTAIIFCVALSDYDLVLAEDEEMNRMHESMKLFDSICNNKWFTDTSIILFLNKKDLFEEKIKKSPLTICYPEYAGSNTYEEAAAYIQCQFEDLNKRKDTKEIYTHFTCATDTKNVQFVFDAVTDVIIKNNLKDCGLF
Peroxisome proliferator-activated receptor gamma (Homo sapiens), sequence (P37231 whole entry, looked up): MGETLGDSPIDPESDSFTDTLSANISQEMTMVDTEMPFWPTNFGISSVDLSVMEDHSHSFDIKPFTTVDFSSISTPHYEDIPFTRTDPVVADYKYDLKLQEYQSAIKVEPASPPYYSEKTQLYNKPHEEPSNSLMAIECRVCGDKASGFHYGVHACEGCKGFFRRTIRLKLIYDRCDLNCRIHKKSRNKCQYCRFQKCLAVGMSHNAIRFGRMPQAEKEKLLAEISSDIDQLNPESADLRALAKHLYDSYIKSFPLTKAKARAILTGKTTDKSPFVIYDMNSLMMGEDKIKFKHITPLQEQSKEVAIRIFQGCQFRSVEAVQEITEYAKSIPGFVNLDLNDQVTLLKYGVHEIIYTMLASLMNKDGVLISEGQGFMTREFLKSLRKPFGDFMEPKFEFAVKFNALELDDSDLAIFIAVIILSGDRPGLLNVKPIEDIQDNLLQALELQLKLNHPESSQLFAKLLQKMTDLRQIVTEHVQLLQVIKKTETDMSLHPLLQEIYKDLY

`O=C(OC1CCN(CCCl)CC1)C(c1ccccc1)c1ccccc1`: the compound was called inactive in [1], in [3], in assay [4], in [5] and in assay [6]. The Potency entry in assay [2] was “inactive”.
Turning to `CNC(=O)O/N=C/C(C)(C)SC`, the Potency in assay [7] is > 92 µM (inactive); in [15] it was “inactive and 39.8 µM (active)”. Also, in [8], the compound was classed as inactive. Further, the Potency result in assay [9], in assay [10], in assay [11], in [12], in assay [13] and in assay [14] was “inactive” each time. For the same compound, the Potency entry in assay [16] is “inactive”.
For `CCOCN(C(=O)CCl)c1c(C)cccc1CC`, the Potency in assay [17] is 50.1 µM (active). Moreover, the Potency entry in [10] and in assay [16] was “inactive” throughout.
In the case of `COc1ccc(NC(=O)N2CC3(CCN(C(=O)Oc4ccccc4)CC3)C2)cc1`, in [18], the outcome was inactive.
As for `O=C(O)COc1ccc(Cl)cc1Cl`, the Potency in assay [7] is > 92 µM (inactive). The Potency entry in [9], in assay [17], in [10], in [11], in assay [12] and in assay [13] was “inactive” in each case. Also, the Potency result in [19], in assay [14] and in assay [16] was “inactive” in each case. Also, in assay [20], the outcome was inactive.
For `ClC1=C(Cl)C2(Cl)C3C4CC(C5OC45)C3C1(Cl)C2(Cl)Cl` (stereo not drawn), the Potency in [7] was > 92 µM (inactive); in [9], 20 µM (active); in assay [17] it was 39.8 µM (active); in assay [10], 31.6 µM (active); in [13], 50.1 µM (active); in assay [19] it was 39.8 µM (active). For the same compound, the compound was called inactive in [8] and in assay [20]. For the same compound, the Potency entry in [14] was “inactive”.
For `COc1cc2occc2c2oc(=O)ccc12`, the outcome in [18] was inactive.
Still for that read-out and setting: under `COc1ccc(NC(=O)N2CC[C@@]3(CCCN(C(=O)Oc4ccccc4)C3)C2)cc1` stands “inactive”.
In the case of `CC[C@@]1(c2ccc(N)cc2)CCC(=O)NC1=O`, the call in assay [1], in assay [3], in assay [4], in assay [5] and in [6] was inactive. The Potency entry in assay [2] was “inactive”.
